PubChem BioAssay (Tox21)
Records with an inconclusive call do not appear. Entries that show only a call come without a potency. Values without a mark were called inactive. The source made the active and inactive calls. The call rests on the fitted dose curve; in most records, active means well fitted cell-killing curve with a large enough effect in the repeat runs; inconclusive means weak or mixed curves, or effect the other way; inactive means flat fitted curve, though single readings scatter.

Experiment: qHTS assay to identify small molecule agonists of the TGF-beta/Smad signaling pathway - cell viability counter screen (AID 1346829); further: top concentration of the series differs between compounds; nearly all actives have a fitted effect of over 45% in size
Conditions: SBE-bla HEK293T viability, CellTiter-Glo luminescence, 5 h; series mostly up to 76.8 µM
Text: National Center for Advancing Translational Sciences [NCATS]
NIH Chemical Genomics Center [NCGC]
U.S. Environmental Protection Agency [EPA]
National Institutes of Environmental Health Sciences [NIEHS]
National Toxicology Program [NTP]
U.S. Food and Drug Administration [FDA]
Transforming growth factor beta (TGF-beta) superfamily consists of a large number of structurally related dimeric proteins that act as hormones or local mediators in regulating a wide range of biological functions. This superfamily includes TGF-betas themselves, the bone morphogenetic proteins (BMPs) and the activins. These ligands induce oligomerization of serine/threonine receptor kinases and phosphorylate the cytoplasmic signaling molecules of Smad protein family. CellSensor SBE-bla HEK 293T cell line (Life Technologies, Carlsbad, CA), responsive to TGF-beta was used to screen Tox21 10K compound library for identification of agonists/antagonists of the Smad signaling pathway. This cell line contains a beta-lactamase reporter gene under control of the Smad binding element (SBE) stably integrated into HEK 293T cells. Also cytotoxicity of the compounds was tested in parallel by measuring the cell viability using CellTiter-Glo assay system in the same wells.
Tox21 Assay Protocol Summary:
SBE-bla HEK 293T cells were dispensed at 4,000/well in 6 uL of assay medium into black wall/clear-bottom 1536-well plates using a Multidrop Combi (ThermoFisher Scientific, Waltham, MA) dispenser. After the assay plates were incubated at 37 C and 5% CO2 for an overnight, 23 nL of compounds dissolved in DMSO, positive controls or DMSO only was transferred to the assay plate by a Pintool station (Kalypsys, San Diego, CA). The assay plates were incubated at 37 C and 5% CO2 for 5 hr. One uL of LiveBLAzer B/G FRET substrate (Life Technologies) was added using a Flying Reagent Dispenser (FRD, Aurora Discovery, San Diego, CA) and the plates were incubated at room temperature for 2 hr. Fluorescence intensity (405 nm excitation, 460 nm and 530 nm emissions) was measured using an Envision plate reader (PerkinElmer, Shelton, CT). For cytotoxicity read, 4 uL of CellTiter-Glo reagent (Promega Corporation, Madison, WI) was added to each well of the assay plates using FRD. After 30min incubation at room temperature, the luminescence intensity was measured using ViewLux plate reader (PerkinElmer).

Row | Structure (SMILES) | Potency | activity change, negative = cytotoxicity
1 | C=C(C)c1ccccc1 | inactive | 
2 | COc1cc(OC)c2ccc(=O)oc2c1 | inactive | 
3 | Nc1ccc(S(=O)(=O)NCc2ccccc2)cc1 | inactive | 
4 | O=C(Oc1ccccc1)c1ccc2ccccc2c1O | inactive | 
5 | O=[N+]([O-])c1ccc2ncccc2c1 | inactive | 
6 | CC(=O)OCC(=O)[C@@]1(OC(C)=O)[C@@H](C)C[C@H]2[C@@H]3C[C@H](F)C4=CC(=O)C=C[C@]4(C)[C@@]3(F)[C@@H](O)C[C@@]21C | inactive | 
7 | CCCOC(=O)c1c(Cl)c(Cl)c(Cl)c(Cl)c1C(=O)OCCC | inactive | 
8 | BrC(Br)C(Br)Br | inactive | 
9 | O=C(NC(Cc1cc(=O)[nH]c2ccccc12)C(=O)O)c1ccc(Cl)cc1 (stereo not given) | inactive | 
10 | CCCCCCCCCCCCCCCCCC(=O)OCC(CC)CCCC (stereo not given) | inactive | 
11 | COC1CCC=CO1 (stereo not given) | inactive | 
12 | CNc1c2c(nn1C)CCCC2 | inactive | 
13 | COC(OC)OC | inactive | 
14 | CC1=CC[C@@H]2C[C@H]1C2(C)C |  | 7.86% [at 15.8 µM]
15 | CC(=O)OC(C)C[N+](C)(C)C (stereo not given) | inactive | 
16 | CCC(=O)OCc1ccc(OC)cc1 | inactive | 
17 | CC(=O)Oc1cccc(O)c1 | inactive | 
18 | Nc1ccc(F)cc1 | inactive | 
19 | CCC(CO)(CO)[N+](=O)[O-] | inactive | 
20 | CC(=O)NCCO | inactive | 

Row | Structure (SMILES) | Potency | activity change, negative = cytotoxicity
21 | Nc1nc2ccc(OC(F)(F)F)cc2s1 | inactive | 
22 | CCCCCc1ccco1 | inactive | 
23 | O=C(O)CCC(=O)OC[C@@H](NC(=O)C(Cl)Cl)[C@H](O)c1ccc([N+](=O)[O-])cc1 | inactive | 
24 | Cc1ccc2nc(N)[nH]c(=O)c2c1Sc1ccncc1 | inactive | 
25 | CC[C@H]1OC(=O)[C@H](C)[C@@H](O[C@H]2C[C@@](C)(OC)[C@@H](O)[C@H](C)O2)[C@H](C)[C@@H](O[C@@H]2O[C@H](C)C[C@H](N(C)C)[C@H]2O)[C@](C)(O)C[C@@H](C)CN(C)[C@H](C)[C@@H](O)[C@]1(C)O | inactive | 
26 | CNC1CCCN(c2c(F)cc3c(=O)c(C(=O)O)cn(C4CC4)c3c2OC)C1 (stereo not given) | inactive | 
27 | CS(=O)(=O)c1ccc([C@@H](C[C@H]2CCC(=O)C2)C(=O)Nc2cnccn2)cc1Cl | inactive | 
28 | CCOCCC(=O)OCC | inactive | 
29 | COc1ccc(-c2cc(C(F)F)nn2-c2ccc(S(N)(=O)=O)cc2)cc1F | inactive | 
30 | Oc1cccc2[nH]ccc12 | inactive | 
31 | CC1CCCO1 (stereo not given) | inactive | 
32 | O=C(O)c1cccc(C[C@@H]2COc3ccc(OCc4nc5cc(F)ccc5s4)cc3[C@@H]2O)c1 | inactive | 
33 | CCN(CC)CCOc1ccccc1C(=O)CCc1ccccc1 | inactive | 
34 | O[C@@H](CNC[C@H](O)[C@H]1CCc2cc(F)ccc2O1)[C@@H]1CCc2cc(F)ccc2O1 | inactive | 
35 | CC(C)OC(=O)c1ccccc1C(=O)OC(C)C | inactive | 
36 | CC(=O)C(C)=O | inactive | 
37 | CC1C(C)(C)C2=C(C(=O)CCC2)C1(C)C (stereo not given) | inactive | 
38 | CC(O)Cn1cnc2c1c(=O)n(C)c(=O)n2C (stereo not given) | inactive | 
39 | CC(C)(C)C1(CCc2ccc(Cl)cc2)CO1 (stereo not given) | inactive | 
40 | c1ccc2sc(SSc3nc4ccccc4s3)nc2c1 |  | 25.5% [at 15.8 µM]
